Consider 21 compounds from PubChem BioAssay AID504904 (The Scripps Research Institute Molecular Screening Center, 2011).

The list shows a part of the results. Activity calls are given as the source filed them. Rule as the data show it: active = activation above about 18%; inactive = the rest.

In this assay the target is Mu-type opioid receptor (Homo sapiens) + Delta-type opioid receptor (Homo sapiens) (UniProt P35372+P41143). Put plainly: agonists of MOR-DOR heterodimerization, confirmation, cell-based, luminescence (AID 504904).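 Also: 0% = vehicle-treated cells and 100% = reference agonist.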 The settings on record: cells, luminescence complementation, at 9.3 µM, active compounds read high.
Chain of Mu-type opioid receptor (Homo sapiens) + Delta-type opioid receptor (Homo sapiens) (P35372 whole entry, looked up): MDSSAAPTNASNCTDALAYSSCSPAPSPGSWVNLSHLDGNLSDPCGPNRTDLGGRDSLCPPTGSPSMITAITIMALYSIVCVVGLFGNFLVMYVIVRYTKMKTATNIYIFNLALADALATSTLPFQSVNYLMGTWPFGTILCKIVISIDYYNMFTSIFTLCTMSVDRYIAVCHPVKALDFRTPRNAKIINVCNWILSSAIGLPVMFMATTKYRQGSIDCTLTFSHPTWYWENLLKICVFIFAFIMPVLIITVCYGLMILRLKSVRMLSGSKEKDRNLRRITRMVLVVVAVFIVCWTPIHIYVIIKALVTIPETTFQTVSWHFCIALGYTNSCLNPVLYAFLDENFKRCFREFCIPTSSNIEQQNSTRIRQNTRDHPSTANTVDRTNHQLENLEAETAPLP
Chain of Mu-type opioid receptor (Homo sapiens) + Delta-type opioid receptor (Homo sapiens) (P41143 whole entry, looked up): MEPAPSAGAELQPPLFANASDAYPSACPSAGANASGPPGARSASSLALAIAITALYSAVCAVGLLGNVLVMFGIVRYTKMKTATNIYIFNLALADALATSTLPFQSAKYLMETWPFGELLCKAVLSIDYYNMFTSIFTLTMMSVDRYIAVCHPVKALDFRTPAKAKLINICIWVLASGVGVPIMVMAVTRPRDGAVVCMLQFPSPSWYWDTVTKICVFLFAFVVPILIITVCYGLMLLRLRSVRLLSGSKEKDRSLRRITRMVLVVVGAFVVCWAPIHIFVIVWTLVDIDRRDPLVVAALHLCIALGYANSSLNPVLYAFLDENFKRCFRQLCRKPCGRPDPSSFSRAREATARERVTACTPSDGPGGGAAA
Consider `CC1CCCN(CCOCCOc2ccccc2-c2ccccc2)C1` (stereo unspecified), for which the activation was 1.28% (inactive). In the case of `N#CC(C(=O)c1ccc(S(=O)(=O)N2CCCCCC2)cc1)c1nc2ccccc2[nH]1` (stereo unspecified), the activation was 6.41% (inactive). Next, `COCCCNc1nc2c(-c3cccc(C)c3)nnn2c2ccc(Cl)cc12`: 15.3% (inactive); `CC(OC(=O)/C=C/c1ccccc1)C(=O)Nc1ccc(C(N)=O)cc1` (stereo unspecified): -2.09% (inactive). Next, `COc1cc(C(=O)OC(C)C(=O)NCC2CCCCC2)cc(NC(=O)c2ccco2)c1OC` (stereo unspecified): 213% (active); `O=C(NC1=CC(=O)c2ccccc2C1=O)c1ccccc1`: 7.9% (inactive); `COc1ccc(C(CNCC(=O)Nc2ccccc2F)N(C)C)cc1` (stereo unspecified): 145% (active).

As to `CN(C)C(CNC(=O)c1ccc(S(=O)(=O)NCc2ccco2)cc1)c1ccccc1` (stereo unspecified), the activation is 16.7% (inactive).

Turning to `Cc1ccc(CN(C(=O)c2sc3ccccc3c2Cl)C2CCS(=O)(=O)C2)cc1` (stereo unspecified), the activation was 24.1% (active). Next, `COc1ccccc1C(CNC(=O)c1ccc(C)c(S(=O)(=O)N2CCCCC2)c1)N(C)C` (stereo unspecified): 3.98% (inactive); `COc1ccc(-n2nnnc2-c2nc3ccccc3s2)cc1`: 3.47% (inactive); `Cc1ccc(Nc2ccccc2N)cc1`: 3.92% (inactive). Regarding `Cc1ccc(-n2c(SCC(=O)NCCC3=CCCCC3)nc3n[nH]c(C)c3c2=N)cc1Cl`, the activation was 2.44% (inactive). Consider `Cc1ccc(OCC(=O)Nc2ccc(NC(=O)c3cccs3)cc2)c(C)c1`, for which the activation was 421% (active).

Consider `Cc1cc(C)cc(C(=O)N(CCc2ccccc2)C2=CC3CCC(C2)N3C)c1` (stereo unspecified), for which the activation was 137% (active). On to `CCOC(=O)C1(CC2CCCCO2)CCN(Cc2nc(-c3cccs3)oc2C)CC1` (stereo unspecified), for which the activation was 49.1% (active). The same measure for `COc1ccc(C2Nc3ccccc3C(=O)N2c2ccc(F)cc2)cc1Cn1nnc2ccccc21` (stereo unspecified): 0.83% (inactive). `O=C1N/C(=C/c2cccs2)C(=O)N1Cc1ccc(F)cc1`: the activation is 35% (active). Take `CN1C(CC(=O)Nc2ccc(Br)cc2)c2ccccc2CC1(C)C` (stereo unspecified): the activation was 89.7% (active). For `COc1ccc(SC[C@H](Cc2ccccc2)N2CCN(CCc3ccccc3)CCC2=O)cc1`, the activation was 28.3% (active). The same measure for `Clc1ccc(COn2c(-c3ccc(Cl)cc3Cl)nc3ncccc32)cc1`: 2.83% (inactive).
